From PubChem
DT40 TDP1 CPT = qHTS for Inhibitors of human tyrosyl-DNA phosphodiesterase 1 (TDP1): qHTS in cells in presence of CPT | chicken DT40 Tdp1-/-;hTDP1 cells + 20 nM CPT, ATP luminescence, 48 h | Potency, µM (series often up to 46.2 µM), without a hit: at the highest dose activity change, negative = growth inhibition, hits mostly inhibitors | actives 12% (n = 420,000) | AID 686979, 2013; also: potency is read from the fitted curve at half-maximal effect; % is scaled to controls: 0 for no effect and ±100 for the full control effect; nearly all actives have a fitted effect of over 55% in size
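Chicken DT40 Tdp1-/- cells complemented with human TDP1, 400 cells/well, exposed to compounds plus 20 nM camptothecin for at least 48 h at 37 C; viability read as ATP content by CellTiter-Glo luminescence.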
TGFb SMAD3 inh = qHTS for Inhibitors of TGF-b; HepG2 CAGA-GFP TGF-b/SMAD3 reporter, GFP fluorescence, 18 h; TGF-beta stimulated, 500 pg/mL final; Potency, µM (highest dose often 46.1 µM), for inactives: at the top dose activity, negative = inhibition, actives largely listed as inhibitors; actives 1.2% (n = 410,000); AID 588855, 2011; also: potency is read from the fitted curve at half-maximal effect; % is scaled to controls: 0 for no effect and ±100 for the full control effect; nearly all actives have a fitted effect of over 65% in size
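Inhibition of TGF-beta-driven CAGA-GFP reporter expression in HEPG2 cells is measured by cellular GFP fluorescence after 18 h stimulation with 500 pg/mL recombinant TGF-beta in 1% FBS medium at 37 degrees C.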
HepG2 tox = qHTS for Inhibitors of TGF-b: Cytotox Counterscreen | HepG2 CAGA-GFP viability, ATP luminescence, 18 h | actives 0.76% (n = 410,000) | AID 588856, 2011 | Potency, µM (titrated, usually from 46.1 µM), for inactives: at the top dose activity change, negative = cytotoxicity, hits mostly cytotoxic; also: potency is read from the fitted curve at half-maximal effect
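HepG2 CAGA-GFP cells (1000/well, DMEM with 1% FBS) received compound, then TGF-beta at 500 pg/mL final, and were incubated 18 hours at 37 degrees C. Viability was read by CellTiter-Glo luminescence. Media-only wells were set as complete cell-killing and DMSO as no toxicity.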
S-ASM inh = Inhibitors of Secretory Acid Sphingomyelinase (S-ASM): qHTS; placental ASM, HMU-PC fluorogenic substrate, 60 min; actives 0.006% (n = 340,000); Potency, µM (top dose mostly 57.5 µM), without a hit: top-dose activity change, negative = inhibition, actives largely listed as inhibitors; Sphingomyelin phosphodiesterase (Homo sapiens), P17405; also: potency is read from the fitted curve at half-maximal effect
Target sequence (P17405 47-631 limits assumed): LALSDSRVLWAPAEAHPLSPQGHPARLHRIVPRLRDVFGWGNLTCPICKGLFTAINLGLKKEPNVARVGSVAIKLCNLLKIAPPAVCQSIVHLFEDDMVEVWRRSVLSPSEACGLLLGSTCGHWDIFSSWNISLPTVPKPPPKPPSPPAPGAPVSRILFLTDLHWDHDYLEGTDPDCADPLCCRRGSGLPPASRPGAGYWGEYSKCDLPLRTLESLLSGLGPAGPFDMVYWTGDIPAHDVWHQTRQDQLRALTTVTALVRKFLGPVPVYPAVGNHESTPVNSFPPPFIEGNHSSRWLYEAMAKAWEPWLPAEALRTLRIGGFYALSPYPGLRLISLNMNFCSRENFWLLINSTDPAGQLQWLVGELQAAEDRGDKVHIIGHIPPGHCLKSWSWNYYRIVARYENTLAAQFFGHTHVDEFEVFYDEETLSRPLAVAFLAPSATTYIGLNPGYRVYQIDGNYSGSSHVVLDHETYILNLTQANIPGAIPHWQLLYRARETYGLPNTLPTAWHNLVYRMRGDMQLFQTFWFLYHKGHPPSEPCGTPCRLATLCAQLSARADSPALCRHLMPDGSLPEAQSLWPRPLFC
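Human placenta-derived ASM preincubated with compound 10 min at room temperature, then reacted with 9 uM (final) fluorogenic HMU-PC substrate for 60 min at 37 C. Stop solution raises pH to 10; fluorescence read at Ex 386/Em 447 nm.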
DT40 TDP1 no CPT = qHTS for Inhibitors of human tyrosyl-DNA phosphodiesterase 1 (TDP1): qHTS in cells in absence of CPT; DT40 Tdp1-/- hTDP1 cells, no CPT, ATP luminescence, 48 h; Potency, µM (series often up to 46.2 µM), for the others: at the top dose activity change, negative = growth inhibition, usual class: inhibitors; actives 15% (n = 420,000); also: potency is read from the fitted curve at half-maximal effect; % is scaled to controls: 0 for no effect and ±100 for the full control effect; nearly all actives have a fitted effect of over 55% in size
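Growth kinetics read by CellTiter-Glo luminescence after ≥48 hr at 37 °C. Cells: DT40 Tdp1-/- stably carrying human TDP1, 400 per well, compound exposure in the absence of CPT (DMSO vehicle).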
IL-1B inflam inh = qHTS for Inhibitors of Inflammasome Signaling: IL-1-beta AlphaLISA Primary Screen. activity change, % at 57.5 µM. actives 4.7% (n = 360,000). THP-1 LPS/ATP IL-1B secretion, AlphaLISA, 16 h; active compounds read low; in the data active = activity change below about -50%; inconclusive = mostly about -30% to -49%; also: % is scaled to controls: 0 for no effect and ±100 for the full control effect
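Secreted IL-1B measured by AlphaLISA bead assay after 16 h compound exposure of THP-1 cells; compounds (final up to 57.5 uM) added 1 h before LPS (250 ng/mL) and ATP (1.25 mM) stimulation; lower signal means less secretion.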
* = called active by the depositor; ? = inconclusive; · = no result shown; [ ] = another dose, or the depositor's remark. A selection: hits, their analogues and other compounds. The true share with any hit is near 19%. Unless noted, calls follow the shape of the dose curve; as a rule, active = well fitted curve in the direction sought with a large enough effect; inconclusive = small, poorly fitted or top-dose-only effect, or another doubt; inactive = no such curve, though single readings can be large; an effect the other way counts as inactive or inconclusive.

SMILES	DT40 TDP1 CPT	TGFb SMAD3 inh	HepG2 tox	S-ASM inh	DT40 TDP1 no CPT	IL-1B inflam inh
CC(Sc1nnc2c(n1)[nH]c1ccccc12)C(=O)N(C)C1CCCCC1 (centres undefined)	26µM*	?	-33%	-9%	21µM*	-56*
O=C(c1ccccc1)c1sc(Nc2ccc3c(c2)OCO3)nc1-c1ccccc1	?	?	4%	·	?	·
COc1ccccc1C(=O)Nc1nc2n(n1)C(c1ccc(F)cc1)C=C(c1ccc(Cl)cc1)N2 (centres undefined)	?	49%	1%	·	?	·
Cc1occc1C(=O)N1CCN(c2ccc([N+](=O)[O-])cc2)CC1	?	-8%	0%	-9%	?	-4
COc1ccc(CN2CCOc3ccc(CN4CCC(Oc5cccnc5)CC4)cc3C2)cc1C	-10%[9.04 µM]	·	·	·	?	·
COc1ccc(C(=O)c2c(N)sc3c2CCN(C(=O)OC(C)(C)C)C3)cc1	15µM*	?	-2%	-6%	-62%	·
Cc1cccc([C@@H]2[C@@H]3C(=O)N(Cc4ccccc4)C(=O)[C@@H]3[C@]3(Cc4ccccc4)C(=O)N(c4ccc(C(F)(F)F)cc4)C(=O)N23)c1	18µM*	-32%	-24%	-2%	16µM*	-1
CCOC(=O)[C@]12CCCC=C1N(CCc1ccc(OC)c(OC)c1)C(=O)[C@H](CC(=O)NCCc1ccccc1OC)C2	13µM*	·	·	·	16µM*	-3
CCOC(=O)C1CCCN(C(=O)c2sc3nc(C)nc(N(CC)CC)c3c2C)C1 (centres undefined)	23µM*	2%	-16%	-2%	?	0
Cc1ncc2c(c1CNC(=O)/C=C/c1cccs1)CCN(C(=O)c1noc3c1CCCC3)C2	15%[9.04 µM]	·	·	·	-4%	·
CC/C(=N\NC(=O)c1nnn(-c2nonc2N)c1-c1cccs1)c1ccccc1	-22%	-1%	0%	-1%	?	-6
COCCNC(=O)c1cc2c(=O)n3cccc(C)c3nc2n(Cc2ccncc2)c1=N	?	8%	14%	192%	?	-5
Cc1ccc2c(c1)-c1nc(-c3ccc4c(c3)NC(=O)CO4)cc(-c3ccc(F)cc3)c1CO2	5.8µM*	-5%	-16%	·	4.6µM*	·
O=C(Nc1nc2c(s1)CCCC2)c1nn(Cc2ccccc2)c(=O)c2ccccc12	?	6%	-18%	1%	23µM*	3
CN(C)c1ncc2nc(-c3cccc(C#N)c3)c(=O)n(CCC#N)c2n1	20%	·	·	·	12%	·
COc1cc(CCCN2C(=S)NC[C@H]2Cc2ccc(O)cc2)cc(OC)c1OC	?	?	-6%	2%	15µM*	2
CCc1ccc2c(c1)-c1ccccc1S(=O)(=O)N2CC(=O)N1CCCCC1	?	-19%	-20%	·	?	·
Cc1nn(-c2ccccc2)c2c1N(CC(=O)N1CCN(c3ccc(Cl)cc3)CC1)C(=O)CS2	?	?	-3%	·	?	·
Clc1nc(CN2CCOCC2)nc2sc3c(c12)CCC3	10%	15%	0%	1%	1%	-30
CO/N=C/c1c(-c2ccc(Cl)cc2)nc2cc(C)ccn12	?	0%	-22%	23%	?	-52*
O=S1(=O)CCOCCCN1Cc1ccccc1F	-15%	0%	9%	-5%	?	23
Cc1cc(NC(=O)CCC(=O)N(CCC(C)C)CC(=O)NCC2CCCO2)no1 (centres undefined)	5%	0%	-6%	-2%	0%	39
Cc1ccc(/C=[N+](\[O-])c2ccc(N(C)C)cc2)c2nsnc12	7.3µM*	7.9µM*	14µM*	-4%	16µM*	-99*
CCC1CCCCN1CCCNC(=O)c1ccc(CS(=O)(=O)c2ccccc2C)o1 (centres undefined)	-13%	-1%	0%	5%	16%	-1
O=[N+]([O-])c1ccc(/C=N/n2c(C3CCCCC3)n[nH]c2=S)cc1	?	-1%	-24%	-2%	16µM*	-21
SMILES	DT40 TDP1 CPT	TGFb SMAD3 inh	HepG2 tox	S-ASM inh	DT40 TDP1 no CPT	IL-1B inflam inh
CC1C/C(=N\NC(N)=S)c2cc(Cl)ccc2S1 (centres undefined)	-2%	?	-26%	-2%	?	12
Cc1cccc(-c2nc3c(c(SCC(=O)N(C)C)n2)CCCC3)c1	?	?	-8%	-5%	16µM*	0
O=C(C[C@@H]1C/C=C\C[C@@H](NC(=O)OCC2c3ccccc3-c3ccccc32)C(=O)OCCNC1=O)N[C@@H](CO)Cc1ccccc1	9.2µM*	-3%	2%	0%	8.2µM*	24
COc1ccc(CN(CC(=O)NC2CCCC2)C(=O)CCC(=O)Nc2nccs2)cc1	4%	13%	36%	-1%	-12%	-9
CC(=O)N1CCc2cc(Br)cc(S(=O)(=O)CCC(=O)NCc3ccc(F)cc3)c21	-6%	?	-15%	·	?	·
Cc1cc(C(=O)C(=O)N(C)C)c(C)n1-c1ccc(Cl)c(Cl)c1	?	?	-6%	0%	21µM*	6
O=C1C(=O)C(c2cc(O)c(O)c(O)c2)Oc2cc(O)cc(O)c21 (centres undefined)	?	-6%	8%	·	?	·
Cc1ccc(NC(=O)c2ccc(NC(=O)C3CCCCC3C(=O)O)cc2)cc1 (centres undefined)	-9%	8%	7%	1%	22%	0
COCCNC(=O)CCn1c(=O)c2cc(OC)c(OC)cc2n(CC(=O)Nc2ccccc2OC)c1=O	-3%	0%	-10%	·	-3%	·
CCOc1cc(C)cc2oc(=O)cc(-c3ccccc3)c12	13µM*	?	-47%	-1%	21µM*	32
Cc1cc(C)c(NC(=O)CSc2ccc(-c3sc(-c4ccccc4)nc3C)nn2)c(C)c1	23µM*	36%	-2%	·	15µM*	·
COc1ccc(S(=O)(=O)N(CC(=O)Nc2cc(C)cc(C)c2)c2ccc(Cl)cc2)cc1	?	-21%	-25%	·	23µM*	·
O=C(Nc1nc2ccc(S(=O)(=O)N3CCCC3)cc2s1)c1ccc(F)cc1	?	?	-1%	·	?	·
CCOC(=O)N/N=C/c1c(C)nn(-c2ccccc2Cl)c1Cl	?	4%	-19%	-2%	?	-9
CCc1cccc(C)c1NC(=O)c1cc2ccccc2o1	18µM*	?	-24%	·	16µM*	·
